Values joined by “and” are separate entries in the source; they are usually repeats but may differ in a detail not shown here. Equal entries are not always repeated. Active and inactive are the calls of the source.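 The calls were made as follows, unless noted: active = compounds whose cell count with miR-34 switched on is under 0.7 times the count with it off; inactive = the rest.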
Experiments:
[1] = system: Aerobactin synthetase IucA (Klebsiella pneumoniae); test: inhibition of K. pneumoniae IucA enzyme – biochemical, Tocris library, absorbance (AID 1345561; call rule not given here;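 also: 100% = enzyme without compound and 0% = no enzyme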); details: purified IucA enzyme assay, absorbance (OD) read-out; stronger effect = lower value;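 tested at 8 µM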
[2] = viability loss with induced miR-34 in A549 – imaging, A549 dox-inducible miR-34, nuclei and caspase counts, primary screen (AID 1347080); details: A549 miR-34 inducible, Hoechst nuclei count, 48 h
[3] = galactose survival enhancers in mitochondrial complex I cybrids – cell-based, galactose medium, ATP luminescence, primary screen (AID 1645843;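 active = z-score of at least 1.8 in each of two replicates, scored against plate mean and spread of sample wells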;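 also: positive z means more ATP and so rescue of galactose-driven cybrid death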); details: complex I mutant cybrid cells, 72 h, stronger effect = higher value
[4] = stronger effect = lower value, cell number ratio, induced over uninduced
[5] = measured here: relative caspase fold change +Dox/-Dox
[6] = measured here: total cells with miR-34 induction, stronger effect = lower value
[7] = measured here: total cells without miR-34 induction

SMILES	remaining activity [1]	fold change [2, 4]	fold change [2, 5]	cell count [2, 6]	cell count [2, 7]	z-score [3]
c1ccc(COCCCc2cnc[nH]2)cc1	112% (inactive)	0.883 (inactive)	2.69	8520	9640	-0.18 (inactive)
CS(=O)(=O)c1ccc(Cn2c3c(c4cc(F)cc(F)c42)CCCC3CC(=O)O)cc1 (configuration not stated)	110% (inactive)	0.908 (inactive)	0.675	8590	9460	0.655 (inactive)
O=C(O)CCC/C=C\C[C@@H]1CO[C@H](C(F)(F)F)O[C@@H]1c1ccccc1O	111% (inactive)	0.924 (inactive)	0.777	7790	8430	0.14 (inactive)
O=C(Cc1ccccc1)Nc1nc2ccc(Cl)cc2c2nc(-c3ccco3)nn12	112% (inactive)	1 (inactive)	0.707	7840	7820	0.635 (inactive)
COC(=O)[C@H]1C2C[C@H]3c4[nH]c5ccccc5c4CCN3C[C@H]2CC[C@@H]1O (some centres not stated)	106% (inactive)	0.968 (inactive)	0.826	8540	8820	-0.115 (inactive)
Cn1cccc1/C=C1\C(=O)NC(=O)c2ccccc21	129% (inactive)	0.918 (inactive)	1.16	8530	9300	-0.415 (inactive)
Cc1cc(C)c(S(=O)(=O)Nc2ccccc2C(F)(F)F)c(C)c1	96.1% (inactive)	0.879 (inactive)	0.932	6450	7330	1.2 (inactive)
O=C(NCCCN1CCC2(CC1)OCc1ccccc12)[C@H]1CCCN1Cc1ccccc1	123% (inactive)	0.953 (inactive)	1.86	7790	8180	-0.88 (inactive)
CC(C)c1ccccc1S(=O)(=O)c1cc(N)c2ncccc2c1[N+](=O)[O-]	94.3% (inactive)	0.871 (inactive)	1.36	6170	7090	-0.685 (inactive)
C[N+](C)(C)CCCCCNCC12CC3CC(CC(C3)C1)C2	117% (inactive)	0.943 (inactive)	0.772	8560	9080	-0.15 (inactive)
COc1ccc([C@H]2CNC(=O)C2)cc1OC1CCCC1	113% (inactive)	0.966 (inactive)	0.702	9600	9950	-0.255 (inactive)
OCCNCCCOc1cccc(Cl)c1Cl	98.9% (inactive)	0.929 (inactive) and 0.971 (inactive)	0.846 and 1.42	5820 and 3550	6260 and 3660	-0.65 (inactive)
O=C(c1ccc2c(c1)OCO2)N1CCCCC1	118% (inactive)	0.987 (inactive)	0.905	9020	9140	-0.205 (inactive)
COc1ccccc1N1CCN(CCCCN2C(=O)CCC2=O)CC1	103% (inactive)	0.855 (inactive)	0.698	8300	9700	-0.25 (inactive)
c1ccc(Oc2nc(NC3CCCCC3)c3[nH]cnc3n2)cc1	110% (inactive)	0.921 (inactive)	1.13	7420	8060	-0.49 (inactive)
CC(=Nc1ccccc1N)c1c(C)cc(=O)n(O)c1O	117% (inactive)	1.16 (inactive)	0.955	3450	2970	-0.105 (inactive)
CS/C(N)=C(C#N)/C(C#N)=C(\N)SC	109% (inactive)	0.85 (inactive)	1.19	8330	9800	-0.595 (inactive)
C=CCN1CCN(c2nc3ccccc3nc2C#N)CC1	112% (inactive)	0.901 (inactive)	1.37	8950	9930	0.335 (inactive)
O=C(Nc1c(-c2cccs2)nc2ccccn12)c1ccc(Cl)cc1	108% (inactive)	0.889 (inactive)	0.893	8490	9560	1.35 (inactive)
O=C(Nc1cccc2cccnc12)c1ccc(N2C(=O)[C@@H]3[C@H](C2=O)[C@@H]2C=C[C@H]3C2)cc1	115% (inactive)	1 (inactive)	0.754	6560	6550	-0.025 (inactive)
C[C@@H](NCc1cc(Br)cc2[nH]c(=O)c(=O)[nH]c12)P(=O)(O)O	104% (inactive)	0.887 (inactive)	1.3	8900	10000	-0.07 (inactive)
CN1CCN(C(=O)c2nc3ccc(Cl)cc3[nH]2)CC1	102% (inactive)	0.91 (inactive)	1.56	8900	9780	0.84 (inactive)
CC[C@@H]1Cn2c(c3nc(-c4ccccc4)nc-3n(C)c2=O)N1	108% (inactive)	0.901 (inactive)	1.44	7600	8440	-0.165 (inactive)
CCCCC#Cc1nc(NC)c2ncn([C@@H]3O[C@H](CO)[C@@H](O)[C@H]3O)c2n1	96.8% (inactive)	0.906 (inactive)	0.777	8810	9730	-0.21 (inactive)

SMILES	remaining activity [1]	fold change [2, 4]	fold change [2, 5]	cell count [2, 6]	cell count [2, 7]	z-score [3]
O=c1oc(-c2ccc(C(F)(F)F)cc2)nn1Cc1cc(Cl)ccc1O	93.9% (inactive)	1.02 (inactive)	1.81	6380	6280	-0.655 (inactive)
CC1=C(/C=C/C(=C/C=C/C(C)=C/C(=O)O)c2ccc(C)cc2)C(C)(C)CCC1	105% (inactive)	0.936 (inactive)	1.77	6950	7420	0.99 (inactive)
c1ccc(N2CCN(CCCOc3ccc4c(c3)OCO4)CC2)cc1	103% (inactive)	0.912 (inactive)	0.762	8370	9180	0.385 (inactive)
Nc1ncnc2c1nc(Br)n2[C@@H]1O[C@@H]2COP(=O)(O)O[C@H]2[C@H]1O	114% (inactive)	0.96 (inactive)	0.834	8030	8360	-0.015 (inactive)
CCN(CC)c1ccc(/C=N/NC(=O)c2ccc(O)cc2)cc1	100% (inactive)	0.945 (inactive)	1.02	5490	5810	0.055 (inactive)
CO[C@@H]1[C@H](O)[C@@H](CO)O[C@H]1n1cnc2c(NC3CCCCC3)ncnc21	99.6% (inactive)	0.954 (inactive)	1.32	8920	9350	0.065 (inactive)
N[C@@H](Cc1cc(CP(=O)(O)O)cc(-c2ccccc2Cl)c1)C(=O)O	118% (inactive)	0.967 (inactive)	1.52	9360	9670	0.225 (inactive)
O=C(c1ccc(F)cc1)C1CCN(CCCCc2ccccc2)CC1	113% (inactive)	0.877 (inactive)	1.29	8620	9830	-0.88 (inactive)
O=C(O)COc1cccc(-c2ocnc2-c2nc(-c3ccccc3)c(-c3ccccc3)o2)c1	118% (inactive)	0.961 (inactive)	0.827	8540	8890	0.465 (inactive)
CCOC(=O)C1=C(C)NC(c2ccccc2)=C(C(=O)OCc2ccc([N+](=O)[O-])cc2)C1C#Cc1ccccc1 (configuration not stated)	124% (inactive)	0.924 (inactive)	0.543	7910	8560	0.3 (inactive)
COc1ccc(Nc2ncnc3ccc(OC)cc23)cc1	108% (inactive)	0.902 (inactive)	1.09	6910	7660	-0.345 (inactive)
O=C(O)c1c(Sc2ccccc2)c2cc(Cl)ccc2n1Cc1ccc(Cl)cc1	122% (inactive)	0.94 (inactive)	1.45	6730	7160	1.25 (inactive)
NCCCCCc1cnc[nH]1	118% (inactive)	0.92 (inactive)	0.639	9140	9930	-0.155 (inactive)
CCCn1c(=O)[nH]c2nc(-c3ccc(S(=O)(=O)O)cc3)[nH]c2c1=O	93.6% (inactive)	0.829 (inactive)	2.26	7230	8720	1.45 (inactive)
CCCC[P+](CCCC)(CCCC)Cc1ccc(NC(=O)[C@@H](Cc2ccc3ccccc3c2)NC(=NC2CCCCC2)NC2CCCCC2)cc1	117% (inactive)	1.01 (inactive)	1.13	2940	2900	-0.83 (inactive)
COC(=O)C1=C(C)NC(C)=C(C(=O)NCCCN2CCC(c3ccccc3)(c3ccccc3)CC2)C1c1ccc([N+](=O)[O-])cc1 (configuration not stated)	98% (inactive)	0.668 (active)	1.88	294	441	-0.7 (inactive)
CC(C)NCC(O)COc1ccccc1-n1cccc1 (configuration not stated)	99.6% (inactive)	0.968 (inactive)	0.992	8690	8980	-0.43 (inactive)
CCCCn1c(=O)c2[nH]c(C34CC5CC(CC3C5)C4)nc2n(CCCO)c1=O	106% (inactive)	1.02 (inactive)	1.81	5180	5060	0.41 (inactive)
CS(=O)(=O)Nc1c(O)ccc2c1CCCC2C1=NCCN1 (configuration not stated)	114% (inactive)	1 (inactive)	0.792	9080	9050	-0.21 (inactive)
O[C@@H]1[C@H](O)[C@@H](CCl)O[C@H]1n1cnc2c(NC3CC4CCC3C4)ncnc21 (some centres not stated)	108% (inactive)	0.921 (inactive)	1.85	8570	9310	1.96 (inactive)
CCS(=O)(=O)N1CCC[C@@H]2CN3CCc4cc(OC)ccc4[C@@H]3C[C@@H]21	87.2% (inactive)	0.945 (inactive)	0.859	8340	8820	0.46 (inactive)
CCC(=O)NC1CCc2cccc(OC)c2C1 (configuration not stated)	123% (inactive)	1.01 (inactive)	0.925	8550	8470	-0.165 (inactive)
CC(C)C[C@H](NC(=O)N1CCCCCC1)C(=O)N[C@H](Cc1cn(C)c2ccccc12)C(=O)N[C@H](Cc1ccccn1)C(=O)O	87.9% (inactive)	0.819 (inactive)	0.926	7880	9620	1.25 (inactive)

— PubChem BioAssay
